Among the data in PubChem BioAssay (NCI) are growth inhibition values, retold here.

Compounds without any hit were thinned out: in the full panel of roughly 79,000, 15% have a hit. Values without a mark were called inactive. Cut-off read from the data, not from the text of the source: active = growth inhibition above about 70%; inactive = the rest.

A short description of the assay: NCI Yeast Anticancer Drug Screen. Data for the rad50 strain (AID 155).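 Note: 0% = growth of vehicle-only cultures of the same strain.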 The note with it: S. cerevisiae rad50 strain growth inhibition; at 50.0 µM; active compounds read high. The method in brief:
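A DNA repair-deficient yeast mutant serves as the test organism; compound-induced growth inhibition is calculated against vehicle-treated cells.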
Regarding `NC(N)=NS(=O)(=O)c1ccc(NC(=O)c2cccn3c(=O)c4ccccc4nc23)cc1`, the growth inhibition is -6.9%. The result for `S=c1cn[nH]c2ccccc12` reads 16%; that for `S=C1CNC(=S)CN1`, -4.15%. For `CCCCN(CCCC)CC1OCCO1` the value was -6.35%; for `COc1ccccc1Br`, -3.55%; for `CC1=C(C(=O)Nc2ccccc2C)C(c2ccco2)C(C(=O)Nc2ccccc2C)=C(C)N1C`, -7.45%. For `OC1CSCCSCCCSCCSC1` the value was 34.1%; for `Cn1c(=O)c2c(ncn2CCSCC2=NS(=O)(=O)c3cc(S(N)(=O)=O)c(C(F)(F)F)cc3N2)n(C)c1=O`, 2.8%. Consider `COC(=O)C1(C(C(=O)c2ccccc2)c2ccccc2)NC(=S)NC(=O)C1C#N` (configuration not stated), for which the growth inhibition is -14.4%.

For `CCCC(=N)OCC`, the growth inhibition was -3.45%. For the molecule `COc1ccc(/C=N/N2CN(C(C)C(=O)O)B(NC34CC5CC(CC(C5)C3)C4)N=C2N)cc1OC` (configuration not stated), the growth inhibition was -16.6%. On to `CCOC(=O)/C(=C\c1cccc(F)c1)C(C)=O`, for which the growth inhibition is 20.6%. For `COC1CCC2(C)C3CCC4C(=CCC5C(C)(C)C(=O)CCC45C)CC3(C)CCC2C1(C)C` (configuration not stated), the growth inhibition was 16.3%. Consider `N#Cc1cnn(-c2ccccc2)c1N`, for which the growth inhibition is 25.5%. For `COc1ccc(NC(=O)C(=O)C(C(=O)c2ccccc2)C2OC(=O)c3ccccc32)c([N+](=O)[O-])c1` (configuration not stated) the value was 8.85%. In the case of `CC(C)CC(=O)OC1CCCCC1C1CCCCC1` (configuration not stated), the growth inhibition was -2.1%. Turning to `Cc1nc2c(-c3ccccc3)[nH]c(C)c2c(=O)o1`, the growth inhibition is -17.2%.
